Source: the supplement of paper PMC8728848
Many of the other results were omitted from the sample, so the strongest signals are more common in it than they were.

How the values were obtained:
Assay in all cases: glycan array binding signal (z-score within array); higher = stronger binding
Details in all cases: glycan notation: IUPAC condensed, linker removed
[1] = target: GlcNAc(b1-3)Gal(b1-4)GlcNAc(b1-3)Gal(b1-4)GlcNAc(b1-3)Gal(b1-4)GlcNAc(b1-2)[GlcNAc(b1-3)Gal(b1-4)GlcNAc(b1-3)Gal(b1-4)GlcNAc(b1-3)Gal(b1-4)GlcNAc(b1-6)]Man(a1-6)[GlcNAc(b1-3)Gal(b1-4)GlcNAc(b1-3)Gal(b1-4)GlcNAc(b1-3)Gal(b1-4)GlcNAc(b1-2)Man(a1-3)]Man(b1-4)GlcNAc(b1-4)[Fuc(a1-6)]GlcNAc
In short: (§1)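 Glycan array data were curated from 3228 arrays in the Consortium for Functional Glycomics database and kept only where the protein sequence was available. Glycan names were converted to IUPAC-condensed notation, and columns mapping to the same glycan were averaged. The binding signal is a within-array Z-score, averaged across arrays of the same protein sequence at different concentrations or buffers and across linkers. Negative Z-scores can be read as non-binding.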

[2] = target: GlcNAc(b1-3)Gal(b1-4)GlcNAc(b1-3)Gal(b1-4)GlcNAc(b1-3)Gal(b1-4)GlcNAc(b1-3)Gal(b1-4)GlcNAc(b1-2)Man(a1-3)[GlcNAc(b1-3)Gal(b1-4)GlcNAc(b1-3)Gal(b1-4)GlcNAc(b1-3)Gal(b1-4)GlcNAc(b1-3)Gal(b1-4)GlcNAc(b1-2)Man(a1-6)]Man(b1-4)GlcNAc(b1-4)[Fuc(a1-6)]GlcNAc
In short: as §1

[3] = target: GlcNAc(b1-3)Gal(b1-4)GlcNAc(b1-6)[GlcNAc(b1-3)]Gal(b1-4)GlcNAc
In short: as §1

Kdn(a2-3)Gal(b1-3)GalNAc = target: Kdn(a2-3)Gal(b1-3)GalNAc
In short: as §1

Kdn(a2-3)Gal(b1-4)Glc = target: Kdn(a2-3)Gal(b1-4)Glc
In short: as §1

[4] = target: Man(a1-2)Man(a1-3)[Man(a1-2)Man(a1-6)]Man(a1-6)[Man(a1-2)Man(a1-2)Man(a1-3)]Man(b1-4)GlcNAc(b1-4)GlcNAc
In short: as §1

Man(a1-6)Man = target: Man(a1-6)Man
In short: as §1

[5] = target: Neu5Ac(a2-3)Gal(b1-3)GalNAc(b1-4)[Neu5Ac(a2-8)Neu5Ac(a2-3)]Gal(b1-4)Glc
In short: as §1

Neu5Ac(a2-3)Gal(b1-4)Glc = target: Neu5Ac(a2-3)Gal(b1-4)Glc
In short: as §1

[6] = target: Neu5Ac(a2-3)Gal(b1-4)GlcNAc(b1-2)Man(a1-3)[GlcNAc(b1-4)][Neu5Ac(a2-3)Gal(b1-4)GlcNAc(b1-2)Man(a1-6)]Man(b1-4)GlcNAc(b1-4)GlcNAc
In short: as §1

[7] = target: Neu5Ac(a2-3)Gal(b1-4)GlcNAc(b1-2)[Neu5Ac(a2-3)Gal(b1-4)GlcNAc(b1-6)]Man(a1-6)[Neu5Ac(a2-3)Gal(b1-4)GlcNAc(b1-2)Man(a1-3)][GlcNAc(b1-4)]Man(b1-4)GlcNAc(b1-4)GlcNAc
In short: as §1

[8] = target: Neu5Ac(a2-3)Gal(b1-4)[Fuc(a1-3)]GlcNAc(b1-6)[Gal(b1-3)]GalNAc
In short: as §1

[9] = target: Neu5Ac(a2-6)Gal(b1-4)GlcNAc(b1-2)Man(a1-6)Man(b1-4)GlcNAc(b1-4)GlcNAc
In short: as §1

[10] = target: Neu5Ac(a2-6)Gal(b1-4)GlcNAc(b1-2)Man(a1-6)[GlcNAc(b1-2)Man(a1-3)]Man(b1-4)GlcNAc(b1-4)GlcNAc
In short: as §1

[11] = target: Neu5Ac(a2-6)Gal(b1-4)GlcNAc(b1-3)Gal(b1-4)GlcNAc(b1-3)Gal(b1-4)GlcNAc(b1-2)Man(a1-3)[Neu5Ac(a2-6)Gal(b1-4)GlcNAc(b1-3)Gal(b1-4)GlcNAc(b1-3)Gal(b1-4)GlcNAc(b1-2)Man(a1-6)]GalNAc
In short: as §1

[12] = target: Neu5Ac(a2-6)Gal(b1-4)GlcNAc(b1-3)GalNAc
In short: as §1

[13] = target: Neu5Ac(a2-6)GalNAc(b1-4)GlcNAc6S
In short: as §1

[14] = target: Neu5Ac(a2-8)Neu5Gc(a2-3)Gal(b1-4)GlcNAc
In short: as §1

[15] = target: Neu5Ac9Ac(a2-3)Gal(b1-4)GlcNAc
In short: as §1

[16] = target: Neu5Ac9Ac(a2-6)Gal(b1-4)GlcNAc
In short: as §1

Neu5Gc(a2-6)GalNAc = target: Neu5Gc(a2-6)GalNAc
In short: as §1

[17] = target: Neu5Gc(a2-8)Neu5Gc(a2-3)Gal(b1-4)GlcNAc(b1-3)Gal(b1-4)GlcNAc
In short: as §1

B1: PX9937A-bvu-521-23-521 (Bacteroides vulgatus) (protein)
chain: LDLAPEDYYGAGNFWKEASQPKAFMLGLHAQLRSYYDMFYTLGELRGGTQRVGTSSLNTSLNYADIRSQNISEDIPGISNWNGLYSPIMQVNHFIQEVENGCTFLDDATRSRYLGQAYGMRALYYFMLYRTFGGVPLITKVDILDGKPSADKFYVERATPEATMEFIKADINKSENYFGNNTSFDAYDWSRYATLMLKAEIYMWAAKVSITGFTATGATDLQTAKTALSGIIGHFELMDNFASIFSCDNKKNTEIIFAMPFIEGEASNDGGRFLYQDAVFLGQAYGRNGKVIEKDTLNLKGTGGVFRDEYTEDFWKTFKEGDSRRDATFMEYYMKNDNGTLSEFGCVMKKRIGTINSNDNRIYISDIPVYRYADALLMMAEIENGLNNPCASYINEVRKRAYGDTFEENKYTEGSYAENELAILQERDKEFVSEGKRWFDVLRMHDASGRSLVFSANANYPGTNPILGTEEAYKMLWPVNIGTLNVNPLLTQTPGYGKK
Which “glycan array binding signal (z-score)” value [1] does the source give for B1 here?
The value was -0.128.

And the “glycan array binding signal (z-score)” value [2]?
Its value is -0.708.

And the “glycan array binding signal (z-score)” value [3]?
The value was -0.214.

And the “glycan array binding signal (z-score)” value (Kdn(a2-3)Gal(b1-3)GalNAc)?
Its value is 2.84.

And the “glycan array binding signal (z-score)” value (Kdn(a2-3)Gal(b1-4)Glc)?
The value was -0.287.

What about the “glycan array binding signal (z-score)” value [4] of the same binder?
The value was -0.427.

And the “glycan array binding signal (z-score)” value (Man(a1-6)Man)?
The value was 4.8.

And the “glycan array binding signal (z-score)” value [5]?
The value was 0.038.

And the “glycan array binding signal (z-score)” value (Neu5Ac(a2-3)Gal(b1-4)Glc)?
The value was 0.96.

And the “glycan array binding signal (z-score)” value [6]?
The value was -0.062.

What about the “glycan array binding signal (z-score)” value [7] of the same binder?
The value was -0.581.

What about the “glycan array binding signal (z-score)” value [8] of the same binder?
Its value is -0.51.

And the “glycan array binding signal (z-score)” value [9]?
The value was -0.252.

And the “glycan array binding signal (z-score)” value [10]?
The value was -0.416.

What about the “glycan array binding signal (z-score)” value [11] of the same binder?
Its value is 0.232.

And the “glycan array binding signal (z-score)” value [12]?
The value was -0.431.

And the “glycan array binding signal (z-score)” value [13]?
The value was 0.342.

What about the “glycan array binding signal (z-score)” value [14] of the same binder?
Its value is 10.6.

What about the “glycan array binding signal (z-score)” value [15] of the same binder?
The value was 0.442.

And the “glycan array binding signal (z-score)” value [16]?
Its value is 0.304.

And the “glycan array binding signal (z-score)” value (Neu5Gc(a2-6)GalNAc)?
The value was -0.419.

What about the “glycan array binding signal (z-score)” value [17] of the same binder?
Its value is -0.58.
